# Reference: ChEMBL document CHEMBL1157539, “Thousands of chemical starting points for antimalarial lead identification” (Nature, 2010)
# “And” between values parts separate entries of the source, which are not always exact repeats. Equal values may be shown once.
# What was measured:
# Format in all cases: functional
# [1] = system: Plasmodium falciparum; assay: GSK_TCMDC: Inhibition of Plasmodium falciparum 3D7 in whole red blood cells, using parasite LDH activity as an index of growth. Test compounds present at 2uM
# [2] = system: Plasmodium falciparum; assay: GSK_TCMDC: Inhibition of Plasmodium falciparum Dd2 in whole red blood cells, using parasite LDH activity as an index of growth. Test compounds present at 2uM
# [3] = system: HepG2; assay: GSK_TCMDC: Percent inhibition of human HepG2 cell line. Test compounds present at 10uM.
Structure (SMILES),Inhibition [1],Inhibition [2],Inhibition [3]
O=C(NCCC1CCN(CCc2c[nH]c3ccccc23)CC1)Nc1ccc(Cl)c(Cl)c1,100%,5%,18%
CCCCCc1cc(O)c2c3c(c(=O)oc2c1)CN(C)CC3,100%,99%,4%
Oc1ccccc1CN1CCC(CCOC(c2ccccc2)c2ccc(Cl)cc2)CC1 (stereo not given),97%,99%,19%
Cc1c2ccncc2c(C)c2c1[nH]c1ccccc12 [ELLIPTECINE],95%,97%,38%
O=C(/C=C/c1c(Cl)cccc1Cl)NC1CCC(CN2CCC(c3c[nH]c4ccccc34)CC2)CC1 (stereo not given),93% and 100%,21% and 42%,54% and 39%
CNC(=O)c1ccc2[nH]cc(C3CCN(CC4CCC(NC(=O)/C=C/c5ccccc5Cl)CC4)CC3)c2c1 (stereo not given),100%,19%,12%
COc1ccc(CCNCc2ccc3nc(N)cc(C)c3c2)cc1,100%,86%,23%
COCCNCc1cccc(-c2ccccc2CN(C(=O)Nc2ccccc2)C2CCN(Cc3ccccc3)CC2)c1.O=C(O)C(F)(F)F,96%,51%,30%
O=C(Cc1c(-c2ccccc2)[nH]c2ccccc12)NC1CCC(CN2CCC(c3c[nH]c4ccccc34)CC2)CC1 (stereo not given),100%,75%,31%
C/C=C1\CN2CC[C@H]1C[C@@H]2[C@@H](O)c1ccnc2ccc(O)cc12,98%,0%,0%
